Shown are actives, neighbours in structure and some others; about 1.7% of the full set was active somewhere.
LDHA block – inhibitors of human lactate dehydrogenase A; purified LDHA, NADH/diaphorase-resazurin fluorescence; active compounds read low; AID 1347041; activity change, % (values are at about 110 or 230 µM); hit rate 0.15% among 480,000; in the data active means activity change below about -30%; inconclusive means mostly about -25% to -30%;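 further: plate controls were DMSO wells for no effect and wells without enzyme for full effect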
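LDH5 2 nM; NADH 0.06 mM, pyruvate 0.2 mM; 200 mM Tris pH 7.4, EDTA, Tween-20; 5 min RT. Detection: diaphorase 0.133 mg/mL + resazurin 37 µM, fluorescence ex540/em590 at 0 and 20 min; normalized to enzyme-free and DMSO wells.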
IDH1 R132H inh – human IDH1 R132H inhibition. hit rate 0.093% among 390,000. Potency, µM (top dose mostly 76.6 µM), without a hit: at the top dose activity change, negative = inhibition, most hits filed as inhibitors. IDH1-R132H enzyme, NADPH consumption, diaphorase/resazurin fluorescence. O75874; further: potency means the concentration at half of the fitted maximal effect; on the % scale 0 is the no-effect control and ±100 the full control effect; nearly all actives have a fitted effect of over 65% in size
Target sequence (O75874 whole entry R132H, stated change not applied): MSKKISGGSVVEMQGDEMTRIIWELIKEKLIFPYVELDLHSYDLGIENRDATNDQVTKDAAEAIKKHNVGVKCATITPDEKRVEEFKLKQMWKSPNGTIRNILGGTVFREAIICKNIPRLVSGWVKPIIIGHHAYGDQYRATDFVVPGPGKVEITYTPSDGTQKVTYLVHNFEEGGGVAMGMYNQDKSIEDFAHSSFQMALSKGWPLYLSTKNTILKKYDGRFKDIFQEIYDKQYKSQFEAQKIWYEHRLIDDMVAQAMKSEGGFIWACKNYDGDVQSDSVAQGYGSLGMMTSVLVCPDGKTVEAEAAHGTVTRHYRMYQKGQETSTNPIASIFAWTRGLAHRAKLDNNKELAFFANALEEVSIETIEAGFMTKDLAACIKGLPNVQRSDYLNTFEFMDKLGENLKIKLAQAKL
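IDH1-R132H (0.5 ug/mL) preincubated 30 min with compound, then NADPH (0.016 mM) and alpha-KG (2 mM) added; 80 min at RT, pH 7.5. Remaining NADPH coupled via diaphorase/resazurin to fluorescence (540/590 nm); concentration-response curves normalized to no-enzyme control.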
GLP-1R inv ag – inverse agonists of human GLP-1 receptor; P43220; HEK293 GLP-1R CRE-luciferase, luminescence, 24 h; GLP-1R form is constitutively active; Potency, µM (series often up to 38.3 µM), for the others: at the highest dose activity change, negative = inhibition, hits mostly inhibitors; hit rate 1.6% among 410,000; AID 624417; further: potency means the concentration at half of the fitted maximal effect; on the % scale 0 is the no-effect control and ±100 the full control effect; nearly all actives have a fitted effect of over 55% in size
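HEK293 cells stably co-expressing constitutively active GLP-1R and a cAMP-responsive luciferase reporter were seeded in DMEM with 10% Nu serum, given compounds after 12 h, and incubated 24 h at 37 deg C. Luminescence was then read.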
PTHR1 ag – activates the human parathyroid hormone receptor PTHR1 | HEK293 GP2 PTHR1 cells, GloSensor cAMP luminescence, 1 h | Potency, µM (top dose mostly 115 µM), for inactives: top-dose activation, usual class: activators | hit rate 0.075% among 410,000 | AID 743266; further: potency means the concentration at half of the fitted maximal effect; nearly all actives have a fitted effect of over 55% in size
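HEK-293-derived GP2 cells expressing PTHR1 and a GloSensor cAMP reporter, 3,000/well, plated overnight, given luciferin plus IBMX (each 0.5 mM as added) for 1 h at 37 °C, then compound for 1 h at 37 °C. Luminescence was read after 15 min at room temperature.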
GLP-1R agonist – agonists of human GLP-1 receptor. P43220. AID 624172. HEK293 GLP-1R CRE-luciferase, luminescence, 4-6 h; cells express a hypersensitive GLP-1R form. hit rate 0.007% among 380,000. Potency, µM (doses to about 45.6 µM), without a hit: at the top dose activation, most hits filed as activators; further: potency means the concentration at half of the fitted maximal effect; % of control where 0% means no effect
GLP1R cytotox – cytotoxic in the GLP-1 receptor inverse agonist counter-screen | HEK293 cAMP-luciferase reporter cells, luminescence, 24 h | Potency, µM (top dose mostly 38.3 µM), without a hit: top-dose activity change, negative = inhibition, actives largely listed as inhibitors | hit rate 0.13% among 410,000 | AID 624418;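 further: loss of luciferase light is scored as toxicity; potency means the concentration at half of the fitted maximal effect; on the % scale 0 is the no-effect control and ±100 the full control effect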
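Luminescence readout: signal drop marks cytotoxicity. Plated cells grew 12 h at 37 °C, 5% CO2, received 23 nL compound for 24 h, then got luciferase reagent, read after 12 min at RT.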
Active calls of the source: *; i = inactive; ? = inconclusive; . = no result shown; ! = a repeat was not active; [ ] = remark or other dose. Unless noted, the call rests on the fitted dose curve; in most records, active means well fitted curve in the direction sought with a large enough effect; inconclusive means small, poorly fitted or top-dose-only effect, or another doubt; inactive means no such curve, though single readings can be large; an effect the other way counts as inactive or inconclusive.

SMILES | LDHA block | IDH1 R132H inh | GLP-1R inv ag | PTHR1 ag | GLP-1R agonist | GLP1R cytotox
COc1ccc(C2c3[nH]c4ccccc4c3C[C@H]3C(=O)N(C4CCN(Cc5ccccc5)CC4)CC(=O)N23)cc1OC (stereo partly specified) | -1.7 | 0.0% | 12.6µM* | i | -4.7% | -15.9%
CCOc1ccc(CN(C(=O)c2cc(=O)c3cc(Cl)c(C)cc3o2)C2CCS(=O)(=O)C2)cc1 (stereo unspecified) | 3.2 | . | . | . | . | .
O=C(CN1c2ccccc2Sc2ccccc21)N/N=C/c1ccccc1 | 0.2 | 0.4% | ? | i | -1.3% | -1.8%
O=c1c(Cl)c(N2CCN(c3cccc(C(F)(F)F)c3)CC2)cnn1-c1nc2ccccc2s1 | 7.1 | . | . | . | . | .
CC(C)CC1NC(=O)C(CCCN)NC(=O)C(C(C)C)NC(=O)C2CCCN2C(=O)C(Cc2ccccc2)NC(=O)C(CC(C)C)NC(=O)C(CCCN)NC(=O)C(C(C)C)NC(=O)C2CCCN2C(=O)C(Cc2ccccc2)NC1=O (stereo unspecified) | . | . | . | . | -7.4% | .
CCOC(=O)C(=O)Cc1nc(OCc2ccccc2)cc(OCc2ccccc2)n1 | -5.5 | 6.5% | 10µM* | i | 15.9% | 17.9%
CCc1ccccc1-n1nnnc1SCC(=O)Nc1ccc(N2CCN(C)CC2)cc1 | -2.8 | -8.2% | 1.78µM* | i | 6.9% | -8.4%
O=C(c1ccc(OC2CCN(CCc3ccccc3)CC2)cc1)N1CCCC1 | 1.7 | 6.6% | ? | 7.5% | 10.5% | -3.0%
N/C(=N\OCc1ccc([N+](=O)[O-])cc1)c1ccccn1 | -9.7 | 14.2% | 1.26µM* | -27.5% | -3.2% | -2.6%
Cc1ccc(OCCOc2cccc(/C=C(/C#N)c3ccccc3)c2)cc1 | 7.7 | . | . | . | . | .
CN1CCN(C(=S)NC(=O)c2ccccc2Cl)CC1 | -10.6 | 0.0% | -19.4% | i | -5.5% | -12.6%
O=C(CSc1ncc(-c2ccccc2)o1)Nc1ccc(F)c(F)c1 | -14.2 | . | . | . | . | .
Nc1nc(N2CCN(c3ccccn3)CC2)nc2ccccc12 | -30.4* | 0.0% | 10.3% | -1.7% | 22.9% | 8.9%
COc1cccc(O)c1CN1CCCC(C(=O)c2cccc(C(F)(F)F)c2)C1 (stereo unspecified) | 7.8 | 1.0% | 12.6µM* | -13.3% | 20.0% | ?
Cc1cc(=O)n2[nH]c(NC(=O)c3ccccc3F)nc2n1 | -7.7 | . | . | . | . | .
O=C(NCc1ccc2c(c1)OCCO2)N1CCN(S(=O)(=O)c2ccc(Cl)c(Cl)c2)CC1 | -9.2 | . | . | . | . | .
O=C(Cn1c(C(=O)N2CCc3ccccc3C2)cc2sccc21)c1ccccc1 | 19.6 | 2.1% | 0.0% | 22.4µM* | 1.7% | -2.9%
C/C(CC(=O)Nc1ccc(C)c(Cl)c1)=N\NC(=O)c1ccncc1 | 4.8 | 2.8% | 10µM* | -18.7% | 5.7% | 11.2%
O=S(=O)(CCCCC(Cl)(Cl)Cl)NCc1ccco1 | 3.3 | . | . | . | . | .
COc1ccccc1C1CC(=O)Nc2c(-c3ccccc3)nsc21 (stereo unspecified) | -0.1 | . | . | . | . | .
COC(=O)C1=C(C)NC(=O)C1(NC(=O)c1ccc(F)cc1)C(F)(F)F (stereo unspecified) | 5.1 | . | . | . | . | .
Fc1ccccc1N1CCN(c2cnc3ccccc3n2)CC1 | 5.0 | 3.7% | 10µM* | -26.0%[57.5 µM] | -0.2% | -2.6%
COc1ccc(C(=O)Nc2ccc3c(c2)OCCO3)cc1 | -7.1 | 11.7% | 12.6µM* | i | -7.1% | -40.3%
COc1ccc(N2CCN(CCNC(=O)Nc3cccc(C)c3C)CC2)cc1 | -11.5 | -5.0% | 5.1% | i | 1.3% | 1.2%
CC(OC(=O)c1ccc(CS(C)(=O)=O)cc1)c1ccc(F)cc1F (stereo unspecified) | -2.8 | . | . | . | . | .
SMILES | LDHA block | IDH1 R132H inh | GLP-1R inv ag | PTHR1 ag | GLP-1R agonist | GLP1R cytotox
CCOC(=O)CN1C(=O)C2Cc3ccccc3CN2C1=S (stereo unspecified) | -30.7* | ? | -34.1% | -16.7%[57.5 µM] | -4.2% | -0.6%
Fc1ccc(Nc2nc(SCc3cccc(Cl)c3)nc3ccccc23)cc1 | -5.1 | -17.1% | 11.2µM* | -31.9% | . | -13.8%
O=C(/C=C\Nc1cccc(F)c1)c1ccc2c(c1)OCO2 | -5.2 | 2.5% | 10µM* | -6.0% | -4.4% | 6.2%
O=C(Cn1ncc2c3ccccc3n(Cc3ccc(F)cc3)c2c1=O)N1CCN(c2ncccn2)CC1 | 2.1 | 9.1% | 12.6µM* | -9.4% | 0.1% | -13.6%
CC(C)(CN1CCCC1)NS(=O)(=O)c1ccc(Cl)cc1 | -2.7 | -10.1% | 7.2% | -7.1% | 7.3% | 9.0%
CCOc1nc(NC2CCCCC2)nc(NC(C)(C)C)n1 | 0.5 | -1.7% | 5.62µM* | -14.6%[57.5 µM] | 1.5% | 3.8%
CC1CN(Cc2ccccc2)c2ccccc2NC1=S (stereo unspecified) | -8.5 | 0.8% | 11.2µM* | -25.5% | -3.2% | ?
COc1ccc(-c2cc(NC=O)c3ncc(-c4cccc(OC)c4)n3c2)cc1 | 4.7 | . | ? | -46.6% | 12.6% | ?
CN(CCOc1ccc(Br)cc1)CC(O)COc1ccc(C#N)cc1 (stereo unspecified) | 0.5 | 1.7% | 4.47µM* | -73.6% | -1.1% | -4.6%
CC(C)Cn1c(SCC(=O)N2CCCc3ccccc32)nc2ccccc2c1=O | -8.2 | -17.1% | 2.51µM* | -19.9% | 25.4% | -13.4%
COCCCNC(=O)c1cc(=O)[nH]c2ccccc12 | -5.7 | . | . | . | . | .
C#CCOc1ccccc1CNC1CCN(Cc2ccccc2)CC1 | -30.7* | -5.5% | ? | -16.3% | -0.8% | -19.0%
O=C(NCC1(N2CCCCC2)CCCCC1)c1ccc(NC(=O)c2cccs2)cc1 | 4.8 | . | . | . | . | .
COC(=O)c1nc(NC(=S)NC(=O)c2cccs2)sc1C | -3.9 | 3.3% | -5.1% | -6.9% | 1.2% | -7.8%
CN(C)CCNC(=O)CCNc1nc(Cl)nc2nc[nH]c12 | -12.3 | . | . | . | . | .
O=C(O)c1cccc(Nc2ncnc3ccc(Br)cc23)c1 | -9.2 | 2.9% | 54.4% | 8.91µM*! | 0.4% | 16.3%
COc1cccc(CN2CCN(S(=O)(=O)c3cc(OC)ccc3OC)CC2)c1 | 5.7 | . | . | . | . | .
Clc1ccc(C2CC(c3ccco3)n3ncnc3N2)cc1Cl (stereo unspecified) | -0.7 | 9.6% | 10µM* | -12.7% | 4.9% | -15.7%
Nc1nc(-c2ccc(Cl)cc2)c(S(=O)(=O)c2ccccc2)s1 | -3.4 | 26.0% | 8.91µM* | -92.0% | 6.3% | 6.0%
COC(=O)c1ccc(NC(=O)CN(Cc2ccccc2)S(=O)(=O)c2ccc(Cl)cc2)cc1 | -5.3 | -5.1% | 8.91µM* | -42.4% | . | -16.5%
